Screens deposited in PubChem BioAssay by National Center for Advancing Translational Sciences (NCATS).
Hits are enriched below; roughly 6.5% of the tested compounds scored in any of these assays.
FMDV inh = High Throughput Screening for Foot and Mouth Disease Virus Antivirals; FMDV antiviral cell-based qHTS; Potency, µM (top dose mostly 57.9 µM), for the others: at the highest dose activity change, negative = inhibition, usual class: inhibitors; 1.2% of 410,000 active; AID 1159524, 2015; calls by dose curve; tested in HEK293T cells; further: read-out not given here; potency means the concentration at half of the fitted maximal effect; nearly all actives have a fitted effect of over 45% in size
VACV Venus inh = qHTS for Stage-Specific Inhibitors of Vaccinia Orthopoxvirus: Venus Reporter Primary qHTS. 0.46% of 330,000 active. Potency, µM (top dose mostly 36.5 µM), without a hit: at the highest dose activity change, negative = inhibition, most hits filed as inhibitors. Vaccinia virus Venus reporter expression, fluorescence; calls by dose curve; tested in A549 cells; further: potency means the concentration at half of the fitted maximal effect; nearly all actives have a fitted effect of over 30% in size
VACV mCherry inh = qHTS for Stage-Specific Inhibitors of Vaccinia Orthopoxvirus: mCherry Reporter Primary qHTS. Vaccinia virus mCherry reporter infection, fluorescence. Potency, µM (top dose mostly 36.5 µM), without a hit: at the top dose activity change, negative = inhibition, actives largely listed as inhibitors. 0.63% of 310,000 active. AID 720579, 2013; calls by dose curve; tested in A549 cells; further: potency means the concentration at half of the fitted maximal effect; nearly all actives have a fitted effect of over 35% in size
Marburg entry inh = qHTS for inhibitors of binding or entry into cells for Marburg Virus; AID 540276, 2011; Marburg virus pseudotyped entry inhibition, cell reporter; 1.8% of 300,000 active; Potency, µM (doses to about 37.8 µM), inactives show at the highest dose activity change, negative = inhibition, most hits filed as inhibitors; calls by dose curve; tested in HEK293 cells; further: potency means the concentration at half of the fitted maximal effect
HCMV inh = qHTS Assay for inhibitors of the human cytomegalovirus (HCMV); HFF cells, HCMV-luciferase reporter, 72 h; hits give low values; activity change, negative = inhibition, % at 57.5 µM; 4.5% of 410,000 active; AID 1259415, 2018; in the data active means activity change below about -60%; inconclusive means no clear call, values can overlap the other calls; inactive means above about -39%
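Inhibition of viral replication was scored as loss of reporter luminescence in HFFs infected with HCMV-luciferase (MOI 1 PFU/cell) for 72 h; compounds tested at 2 doses, normalized to buffer and Salinomycin controls.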
LASV entry inh = qHTS for Inhibitors of binding or entry into cells for Lassa Virus; AID 540256, 2011; Potency, µM (top dose mostly 37.9 µM), inactives show at the highest dose activity change, negative = inhibition, hits mostly inhibitors; Lassa virus pseudotype entry inhibition, cell reporter; 1.2% of 300,000 active; calls by dose curve; tested in HEK293 cells; further: potency means the concentration at half of the fitted maximal effect; nearly all actives have a fitted effect of over 50% in size
* = called active by the depositor; ! = a repeat was not active; [ ] = dose if it differs, or a comment. On the % scale 0 is the no-effect control and ±100 the full control effect.

For CCN(CC)CCOc1ccc2c(c1)C(=NO)c1cc(OCCN(CC)CC)ccc1-2 the results were VACV Venus inh 3.55µM*, VACV mCherry inh 8.91µM*, Marburg entry inh 2.59µM*, HCMV inh 23.3 and LASV entry inh 10.3µM*.
O=C(Nc1cccc(Br)c1)Nc1nc2c(s1)CCCCCC2 was read as FMDV inh -4.5%, VACV Venus inh -16.4%, VACV mCherry inh -20.8%, HCMV inh -86.3* and LASV entry inh 4.3%[46.1 µM].
CCCNS(=O)(=O)/C=C/c1ccccc1 was read as FMDV inh 51.6%, VACV Venus inh -13.4%, VACV mCherry inh -8.8%, Marburg entry inh 20.6%[46.1 µM], HCMV inh 41.6 and LASV entry inh -14.5%.
For COc1c(C=O)c2c(c(OC)c1OC)-c1ccc(OC)c(=O)cc1C(NC(C)=O)CC2 (centres undefined) the results were FMDV inh -6.3%, VACV Venus inh inconclusive, VACV mCherry inh inconclusive, Marburg entry inh -3.5%, HCMV inh -67.8* and LASV entry inh inconclusive.
`CC(C)(C)n1nnnc1C(CCc1ccccc1)N1CCC(n2c(=O)[nH]c3ccccc32)CC1` (centres undefined) gave FMDV inh 31.6µM*, VACV Venus inh -23.1%, VACV mCherry inh -19.9% and HCMV inh -99.1*.
For CC(=O)O[C@H]1[C@H]2O[C@]23[C@@H]2CC[C@]4(O)C[C@@H](O)CC[C@]4(C)C2CC[C@]3(C)[C@H]1c1ccc(=O)oc1 (some centres undefined) the results were FMDV inh inconclusive, VACV Venus inh 0.0316µM* and VACV mCherry inh 31.6µM*.
`O=C(c1ccc(S(=O)(=O)NCC2CCCO2)cc1)N1CCN(c2ccccc2F)CC1` (centres undefined) gave FMDV inh -5.4% and HCMV inh -23.1.
Cc1ccnc(NC(=O)c2sc3ccccc3c2Cl)c1 was read as FMDV inh inconclusive, VACV Venus inh -11.3%, VACV mCherry inh -5.1%, Marburg entry inh 1.58µM*, HCMV inh 14.8 and LASV entry inh inconclusive.
COc1ccccc1NC(=O)Nc1nc(CC(=O)NCc2ccc(F)cc2)cs1 was read as FMDV inh 39.8µM*, VACV Venus inh inconclusive, VACV mCherry inh inconclusive, Marburg entry inh inconclusive, HCMV inh -40.0 and LASV entry inh -1.2%.
O=C(O)C1CCCCN1c1ccccc1[N+](=O)[O-] (centres undefined) was read as FMDV inh -7.2%, VACV Venus inh 3.2%, VACV mCherry inh 0.9% and HCMV inh 15.2.
Screening Cc1cccc(C)c1NC(=O)c1oc2c(c1C)-c1nn(Cc3ccccc3)cc1CC2 returned FMDV inh inconclusive, VACV Venus inh inconclusive, VACV mCherry inh inconclusive, HCMV inh -81.5* and LASV entry inh -7.9%[46.1 µM].
`COC(=O)C[C@@H]1CC[C@@H](NC(=O)Nc2cc(F)ccc2F)[C@@H](CO)O1` gave FMDV inh -13.6%, VACV Venus inh -1.8%, VACV mCherry inh 13.4% and HCMV inh -2.1.
`CCC(=O)Nc1cccc(C(=O)c2ccccc2)c1` gave VACV Venus inh -18.5%, VACV mCherry inh -28.9%, Marburg entry inh 17.5%, HCMV inh -17.7 and LASV entry inh -13.6%.
Cc1ccc(C)c(SCC(=O)NCC(c2ccco2)N2CCCCC2)c1 (centres undefined) was read as FMDV inh -28.7%, VACV Venus inh -3.8%, VACV mCherry inh inactive, Marburg entry inh 12.6µM*, HCMV inh inconclusive and LASV entry inh inconclusive.
For Cc1ccccc1S(=O)(=O)Cc1ccc(C(=O)N2CCN(c3cccc(Cl)c3)CC2)o1 the results were FMDV inh -9.2%, VACV Venus inh -10.1%, VACV mCherry inh -18.7%, Marburg entry inh inconclusive, HCMV inh -32.0 and LASV entry inh inconclusive.
Screening Cc1[nH]c2ccccc2c1C(c1c(C)[nH]c2ccccc12)c1c(C)[nH]c2ccccc12 returned VACV Venus inh 27.1% and VACV mCherry inh 12.6%.
`COc1cccc(N2CCN(C(=O)C3CCC(CNS(=O)(=O)c4ccc(Br)s4)CC3)CC2)c1` (centres undefined) gave FMDV inh 17.8µM*, VACV Venus inh -19.7%, VACV mCherry inh -29.2%, Marburg entry inh -23.6%[46.1 µM], HCMV inh -15.2 and LASV entry inh -0.2%[46.1 µM].
For Cc1cc(C(=O)Nc2cccc(C(=O)O)c2)oc1C the results were FMDV inh inconclusive, VACV Venus inh -9.7%, VACV mCherry inh -11.3%, Marburg entry inh inconclusive, HCMV inh 34.4 and LASV entry inh 3.55µM*.
`COc1ccc(C(=O)NC(C)c2ccncc2)cc1S(=O)(=O)N(C)Cc1ccccc1` (centres undefined) gave FMDV inh -13.5% and HCMV inh -3.9.
Screening O=S(=O)(NCCN1CCN(S(=O)(=O)c2ccccc2F)CC1)c1ccccc1F returned FMDV inh -16.0%, VACV Venus inh -13.8%, VACV mCherry inh -22.5%, Marburg entry inh inconclusive, HCMV inh -37.2 and LASV entry inh -21.1%.
For C=Cc1ccc(Cn2c(C)c(CNCc3cccc(Br)c3)c(C(=O)O)c2C)cc1 the results were FMDV inh -17.7%, VACV Venus inh -12.4%, VACV mCherry inh -19.7%, Marburg entry inh 10.3%[46.1 µM], HCMV inh 19.8 and LASV entry inh -2.6%[46.1 µM].
For COC(=O)c1nc(N2CCN(S(=O)(=O)c3ccc(C)cc3)CC2)c2ccccc2n1 the results were VACV Venus inh -14.1% and VACV mCherry inh inactive.
For CCCCCN(CCCCC)c1ccc(/C=C/c2ccnc3ccccc23)cc1 the results were VACV Venus inh 36.7% and VACV mCherry inh 49.9%.
For CCOc1ccc(/C=C/C(=O)c2cc(Br)ccc(=O)c2O)cc1 the results were FMDV inh inconclusive, VACV Venus inh -21.4%, VACV mCherry inh -28.0%, Marburg entry inh inconclusive, HCMV inh 1.9 and LASV entry inh inconclusive.
Screening Cc1cccc(CC(Cc2nc3ccccc3[nH]2)c2nc3ccccc3[nH]2)c1 (centres undefined) returned FMDV inh inconclusive, VACV Venus inh inconclusive, Marburg entry inh inconclusive, HCMV inh -82.6* and LASV entry inh inconclusive.
For CCN(C(=O)CCS(=O)(=O)c1ccc2c(c1)oc(=O)n2C)c1ccc(OC)cc1 the results were FMDV inh -7.4%, VACV Venus inh -10.3%, VACV mCherry inh -21.8%, Marburg entry inh -2.6%[46.1 µM], HCMV inh -63.5*! and LASV entry inh inconclusive.
O=C(c1cccs1)N1C[C@H](O)[C@H](n2cc(C3CC3)nn2)C[C@@H]1c1ccccc1 was read as LASV entry inh 8.1%[46.1 µM].
`Cc1cnc(-n2ncc(C(=O)NCCCc3ccncc3)c2C)nc1-c1ccc(F)cc1` gave FMDV inh 3.3%, VACV Venus inh inconclusive and VACV mCherry inh -41.7%.
Cc1cccc2sc(NC(=O)Cn3c(C)csc3=O)nc12 was read as FMDV inh 11.7%, VACV Venus inh -19.1%, VACV mCherry inh -21.2%, Marburg entry inh -16.7%, HCMV inh 9.0 and LASV entry inh inconclusive.
Screening CCOC1=CC(=O)OC(c2ccccc2)C1 (centres undefined) returned FMDV inh -8.6%, VACV Venus inh -5.7%, VACV mCherry inh -13.4%, Marburg entry inh 2.1%[46.1 µM], HCMV inh -4.0 and LASV entry inh 5.6%[46.1 µM].
